Test results published in PubChem BioAssay.
Values without a mark were called inactive. For some assays here: Entries with a potency or affinity are not part of this list. Activity calls are given as the source filed them. Unless noted, the rule behind the calls is not given here.

Columns and labels:
[1] = antimalarial activity against Dd2 strain (AID 2302;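 active = growth inhibition above 50% at the single 2 µM test dose, taken to imply half-maximal potency below 2 µM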;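 note: 0% = DMSO untreated growth and 100% = chloroquine plus artemisinin killed control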); settings: P. falciparum Dd2 in RBCs, LDH growth readout, 72 h; at 2 µM; active compounds read high
[2] = HepG2 cytotoxicity, primary screen, cytotoxicity control for P. falciparum antimalarial project, cell-based, ATP luminescence (AID 2303;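 active = inhibition above 50%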;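 note: 0% = DMSO wells and 100% = digitonin-killed cells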); settings: HepG2 viability, 24-48 h, at 10 µM, active compounds read high
[3] = molecular target: L-lactate dehydrogenase (Plasmodium falciparum (isolate CDC / Honduras)) (UniProt Q27743); assay: PfLDH activity inhibition – cell lysate, 3D7 strain, counter-screen for P. falciparum growth inhibition project (AID 2304);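 note: 0% = vehicle and 100% = reference inhibitor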; settings: P. falciparum 3D7 crude extract, LDH APAD/NBT absorbance; at 2 µM; active compounds read high
[4] = inhibition of 3D7 malaria parasite growth – strain 3D7 (AID 2306);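 note: 0% = DMSO wells and 100% = chloroquine plus artemisinin control wells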; settings: P. falciparum 3D7 erythrocytic growth, LDH absorbance, 72 h; at 2 µM; active compounds read high
[5] = molecular target: Calcium-dependent protein kinase 1 (Plasmodium falciparum (isolate 3D7)) (UniProt P62344); assay: PfCDPK1 kinase inhibitors, biochemical, TCAMS library (AID 1159585; cut-off not given, nearly all actives have IC50 up to about 0.98 µM;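 note: inhibitors leave more ATP so luminescence rises with inhibition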); settings: recombinant PfCDPK1, Kinase-Glo ATP depletion luminescence
[6] = molecular target: Plasmodium falciparum protein kinase 6 (PK6, PF3D7_1337100) (UniProt Q8IDW1); assay: PfPK6 kinase inhibitors, biochemical, TCAMS library (AID 1159586); settings: recombinant PfPK6, Kinase-Glo ATP depletion luminescence
[7] = molecular target: Protein kinase 7 (PK7), Plasmodium falciparum 3D7 (PF3D7_0213400) (UniProt Q7YTF7); assay: inhibition of Plasmodium PK7 catalytic activity – biochemical, TCAMS antimalarial set, Kinase-Glo luminescence (AID 1159587); settings: recombinant PfPK7, Kinase-Glo ATP depletion luminescence
[8] = molecular target: Calcium-dependent protein kinase 4 (Plasmodium falciparum (isolate 3D7)) (UniProt Q8IBS5); assay: PfCDPK4 kinase inhibitors, biochemical, TCAMS library (AID 1159588; cut-off not given, nearly all actives have IC50 up to about 0.91 µM); settings: recombinant PfCDPK4, Kinase-Glo ATP depletion luminescence
Sequence of Calcium-dependent protein kinase 4 (Plasmodium falciparum (isolate 3D7)) (Q8IBS5 whole entry, looked up): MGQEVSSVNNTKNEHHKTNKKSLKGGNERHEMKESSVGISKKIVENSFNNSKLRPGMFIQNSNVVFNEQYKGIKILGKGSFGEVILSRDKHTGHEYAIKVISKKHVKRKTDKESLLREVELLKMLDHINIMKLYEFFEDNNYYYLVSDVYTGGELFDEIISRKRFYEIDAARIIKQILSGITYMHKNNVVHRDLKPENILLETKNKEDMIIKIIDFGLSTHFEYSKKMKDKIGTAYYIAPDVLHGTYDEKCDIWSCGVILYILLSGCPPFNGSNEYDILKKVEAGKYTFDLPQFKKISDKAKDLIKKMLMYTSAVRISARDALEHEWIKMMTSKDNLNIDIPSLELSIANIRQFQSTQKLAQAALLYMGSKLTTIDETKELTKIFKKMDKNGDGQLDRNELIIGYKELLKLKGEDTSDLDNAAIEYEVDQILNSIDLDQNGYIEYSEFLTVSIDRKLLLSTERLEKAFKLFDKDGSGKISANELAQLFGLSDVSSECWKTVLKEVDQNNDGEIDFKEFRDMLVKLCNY

Sequence of L-lactate dehydrogenase (Plasmodium falciparum (isolate CDC / Honduras)) (Q27743 whole entry, looked up): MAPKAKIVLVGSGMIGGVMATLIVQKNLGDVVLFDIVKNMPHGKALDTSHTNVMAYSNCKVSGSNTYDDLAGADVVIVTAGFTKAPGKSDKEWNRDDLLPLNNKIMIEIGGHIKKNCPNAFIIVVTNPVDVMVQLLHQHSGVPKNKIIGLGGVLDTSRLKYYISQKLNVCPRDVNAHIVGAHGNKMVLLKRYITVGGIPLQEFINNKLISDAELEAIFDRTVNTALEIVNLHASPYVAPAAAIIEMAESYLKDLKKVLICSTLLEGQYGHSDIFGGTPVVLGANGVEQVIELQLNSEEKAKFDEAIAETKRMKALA
Sequence of Protein kinase 7 (PK7), Plasmodium falciparum 3D7 (PF3D7_0213400) (Q7YTF7 1-343): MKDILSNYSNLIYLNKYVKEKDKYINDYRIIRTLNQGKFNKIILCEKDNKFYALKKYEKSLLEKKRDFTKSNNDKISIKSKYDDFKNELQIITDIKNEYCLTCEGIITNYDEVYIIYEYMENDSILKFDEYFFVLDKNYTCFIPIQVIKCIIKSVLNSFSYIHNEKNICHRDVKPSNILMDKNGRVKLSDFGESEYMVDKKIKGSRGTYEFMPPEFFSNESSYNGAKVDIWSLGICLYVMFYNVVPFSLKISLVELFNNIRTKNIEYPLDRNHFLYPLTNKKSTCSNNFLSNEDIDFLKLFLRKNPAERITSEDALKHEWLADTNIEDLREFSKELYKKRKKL
Sequence of Calcium-dependent protein kinase 1 (Plasmodium falciparum (isolate 3D7)) (P62344 whole entry, looked up): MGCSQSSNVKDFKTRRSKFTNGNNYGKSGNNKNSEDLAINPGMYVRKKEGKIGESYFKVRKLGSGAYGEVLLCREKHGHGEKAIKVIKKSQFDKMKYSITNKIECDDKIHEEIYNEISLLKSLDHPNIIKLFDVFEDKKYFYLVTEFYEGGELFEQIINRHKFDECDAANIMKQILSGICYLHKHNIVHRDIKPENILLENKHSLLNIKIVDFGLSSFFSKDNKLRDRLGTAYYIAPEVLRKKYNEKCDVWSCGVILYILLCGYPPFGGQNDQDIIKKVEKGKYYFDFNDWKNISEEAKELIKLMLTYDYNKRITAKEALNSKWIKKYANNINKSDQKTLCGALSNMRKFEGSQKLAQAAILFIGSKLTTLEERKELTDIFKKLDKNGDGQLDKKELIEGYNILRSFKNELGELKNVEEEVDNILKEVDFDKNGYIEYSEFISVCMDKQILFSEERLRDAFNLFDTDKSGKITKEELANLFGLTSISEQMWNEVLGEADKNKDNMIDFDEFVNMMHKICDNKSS
Sequence of Plasmodium falciparum protein kinase 6 (PK6, PF3D7_1337100) (Q8IDW1 1-305): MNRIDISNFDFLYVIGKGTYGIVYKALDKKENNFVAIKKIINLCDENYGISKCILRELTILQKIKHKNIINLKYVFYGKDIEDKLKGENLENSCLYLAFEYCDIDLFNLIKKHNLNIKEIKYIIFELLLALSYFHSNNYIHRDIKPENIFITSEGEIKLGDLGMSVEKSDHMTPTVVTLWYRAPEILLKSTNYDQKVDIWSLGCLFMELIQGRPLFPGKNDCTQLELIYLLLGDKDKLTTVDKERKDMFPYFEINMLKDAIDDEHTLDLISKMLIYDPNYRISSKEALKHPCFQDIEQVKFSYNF

For `Cc1[nH]c(C)c(-c2ccc(Oc3ccc(OC(F)(F)F)cc3)cc2)c(=O)c1I`, the growth inhibition [1] was 96% (active), the inhibition [2] was 3% and the inhibition [3] was -3%. The growth inhibition [4] was 95% (active), the outcome [5] was “inactive” and the outcome [6] was “inactive”. For the same compound, the outcome [7] was “inactive” and the outcome [8] was “inactive”.
In the case of `COc1cccc([C@@H](CC(=O)Nc2cc(C(F)(F)F)ccc2OC)Nc2ccc(C#N)c3ccccc23)c1`, the growth inhibition [1] is reported as 53% (active), the inhibition [2] is reported as 19% and the inhibition [3] is reported as -3%. The growth inhibition [4] was 96% (active), the outcome [5] was “inactive” and the outcome [6] was “inactive”. For the same compound, the outcome [7] was “inactive” and the outcome [8] was “inactive”.
With `CC(=O)Nc1ccc(COc2ccc(Nc3ccnc4cc(-c5ccccn5)ccc34)cc2)cc1` the growth inhibition [1] was 94% (active), the inhibition [2] was 99% (active) and the inhibition [3] was 3%. The growth inhibition [4] was 99% (active), the outcome [5] was “inactive” and the outcome [6] was “inactive”. For the same compound, the outcome [7] was “inactive” and the outcome [8] was “inactive”.
`O=C(/C=C/c1ccc(Cl)c(Cl)c1)NC1CCC(CN2CCC(Cc3c[nH]c4ccccc34)CC2)CC1` (configuration not stated) showed a growth inhibition [1] of 9%, an inhibition [2] of 25% and an inhibition [3] of -7%. For the same compound, the growth inhibition [4] was 101% (active), the outcome [5] was “inactive” and the outcome [6] was “inactive”. The outcome [7] was “inactive” and the outcome [8] was “inactive”.
For `CCNC(C)(C)CN(Cc1ccc(-c2ccc(C(F)(F)F)cc2)cc1)C(=O)Cn1c(CCc2cccc(F)c2F)nc(=O)c2ccccc21`, the growth inhibition [1] was 70% (active), the inhibition [2] was 47% and the inhibition [3] was -7%. The growth inhibition [4] was 97% (active), the outcome [5] was “inactive” and the outcome [6] was “inactive”. For the same compound, the outcome [7] was “inactive” and the outcome [8] was “inactive”.
For `CN1CCCN(Cc2cccc(-c3cccc(NS(=O)(=O)c4cccc5cccnc45)c3)c2)CC1`, the growth inhibition [1] was 74% (active), the inhibition [2] was 21% and the inhibition [3] was -6%. For the same compound, the growth inhibition [4] was 97% (active), the outcome [5] was “inactive” and the outcome [6] was “inactive”. The outcome [7] was “inactive” and the outcome [8] was “inactive”.
With `Cc1ccc(Nc2cc(C)nn2-c2nc(C)cc(=O)[nH]2)cc1` the growth inhibition [1] was 95% (active), the inhibition [2] was 54% (active) and the inhibition [3] was -3%. For the same compound, the growth inhibition [4] was 97% (active), the outcome [5] was “inactive” and the outcome [6] was “inactive”. For the same compound, the outcome [7] was “inactive” and the outcome [8] was “inactive”.
With `Cc1ccccc1N1CCN(c2ccc(C(=O)NC(C)C)cn2)CC1` the growth inhibition [1] was 91% (active), the inhibition [2] was 13% and the inhibition [3] was -2%. For the same compound, the growth inhibition [4] was 89% (active), the outcome [5] was “inactive” and the outcome [6] was “inactive”. For the same compound, the outcome [7] was “inactive” and the outcome [8] was “inactive”.
`O=C(Nc1cccc(-c2ccc(CN3CCCC3)cc2)c1)c1ccc(F)cc1` gave a growth inhibition [1] of 9%, an inhibition [2] of 23% and an inhibition [3] of 4%. For the same compound, the growth inhibition [4] was 92% (active), the outcome [5] was “inactive” and the outcome [6] was “inactive”. The outcome [7] was “inactive” and the outcome [8] was “inactive”.
For `COc1ccc2nccc([C@@H](O)CN3CCC(NCc4cc5ccccc5o4)CC3)c2c1`, the growth inhibition [1] was 72% (active), the inhibition [2] was 17% and the inhibition [3] was 4%. The growth inhibition [4] was 96% (active), the outcome [5] was “inactive” and the outcome [6] was “inactive”. The outcome [7] was “inactive” and the outcome [8] was “inactive”.
Compound `CC(C)c1ccc(NC(=O)c2ccc(C(=O)NC3CCN(CC4CCCCC4)C3)cc2)cc1` (configuration not stated) has a growth inhibition [1] of 26%, an inhibition [2] of 35% and an inhibition [3] of 3%. For the same compound, the growth inhibition [4] was 93% (active), the outcome [5] was “inactive” and the outcome [6] was “inactive”. The outcome [7] was “inactive” and the outcome [8] was “inactive”.
With `CCC(C)c1ccc(NC(=O)C(C)c2ccc([N+](=O)[O-])cc2)cc1` (configuration not stated) the growth inhibition [1] was 100% (active), the inhibition [2] was 14% and the inhibition [3] was -3%. The growth inhibition [4] was 101% (active), the outcome [5] was “inactive” and the outcome [6] was “inactive”. The outcome [7] was “inactive” and the outcome [8] was “inactive”.
In the case of `Cc1cc(NC2CCCC2)nc(Nc2ccccc2F)n1`, the growth inhibition [1] is reported as 53% (active), the inhibition [2] is reported as 24% and the inhibition [3] is reported as -2%. For the same compound, the growth inhibition [4] was 97% (active), the outcome [5] was “inactive” and the outcome [6] was “inactive”. For the same compound, the outcome [7] was “inactive” and the outcome [8] was “inactive”.
Compound `CCCCCCCCOc1ccc(N2C(N)=NC(N)=NC2(C)C)cc1` has a growth inhibition [1] of -6%, an inhibition [2] of 31% and an inhibition [3] of -4%. The growth inhibition [4] was 100% (active), the outcome [5] was “inactive” and the outcome [6] was “inactive”. For the same compound, the outcome [7] was “inactive” and the outcome [8] was “inactive”.
For `COc1ccc2ncc(F)c(CCN3CC[C@H](NCc4cc(C#N)c5c(c4)OCCO5)[C@H](O)C3)c2c1`, the growth inhibition [1] was 47%, the inhibition [2] was 51% (active) and the inhibition [3] was 2%. The growth inhibition [4] was 96% (active), the outcome [5] was “inactive” and the outcome [6] was “inactive”. The outcome [7] was “inactive” and the outcome [8] was “inactive”.
For `O=C(Nc1cc(C(F)(F)F)cc(C(F)(F)F)c1)Nc1ccc(Cl)c(Cl)c1`, the growth inhibition [1] was 100% (active), the inhibition [2] was 58% (active) and the inhibition [3] was 0%. For the same compound, the growth inhibition [4] was 101% (active), the outcome [5] was “inactive” and the outcome [6] was “inactive”. For the same compound, the outcome [7] was “inactive” and the outcome [8] was “inactive”.
With `CN(C)CC1CCCN1Cc1ccccc1-c1cnn(C)c(=O)c1Oc1ccccc1F` (configuration not stated) the growth inhibition [1] was 27%, the inhibition [2] was 18% and the inhibition [3] was -1%. The growth inhibition [4] was 95% (active), the outcome [5] was “inactive” and the outcome [6] was “inactive”. The outcome [7] was “inactive” and the outcome [8] was “inactive”.
In the case of `c1ccc(Oc2ccc(Nc3ccnc4cc(-c5cccc(CNCCN6CCOCC6)c5)ccc34)cc2)cc1`, the growth inhibition [1] is reported as 98% (active), the inhibition [2] is reported as 12% and the inhibition [3] is reported as 7%. For the same compound, the growth inhibition [4] was 102% (active), the outcome [5] was “inactive” and the outcome [6] was “inactive”. For the same compound, the outcome [7] was “inactive” and the outcome [8] was “inactive”.
For `CC(=O)CCc1ccc(OCCN(Cc2ccccc2C(F)(F)F)c2ccc(C#N)c(C(F)(F)F)c2)cc1`, the growth inhibition [1] was 87% (active), the inhibition [2] was 14% and the inhibition [3] was 0%. The growth inhibition [4] was 100% (active), the outcome [5] was “inactive” and the outcome [6] was “inactive”. For the same compound, the outcome [7] was “inactive” and the outcome [8] was “inactive”.
